Data on 40 compounds can be found in PubChem BioAssay (NCI).

Molecules are shown by their SMILES. The panel holds about 79,000 compounds, 15% with a hit somewhere; the sample as a whole holds those more often. A number with no mark means an inactive call. Calls of active or inactive are those of the source. Rule as the data show it: active = growth inhibition above about 70%; inactive = the rest.

One experiment in a line: NCI Yeast Anticancer Drug Screen. Data for the rad50 strain (AID 155).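 Also: 0% = growth of vehicle-only cultures of the same strain.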 As to conditions: S. cerevisiae rad50 strain growth inhibition; at 50.0 µM; active compounds read high. The procedure, abridged: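 Readout: growth inhibition relative to vehicle-treated cultures. Compound exposure was carried out in a genetically defined yeast strain deficient in DNA damage repair.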
Take `COc1ccc([N+](=O)[O-])c2c1CONC2(C)C(=O)O` (stereo not given): the growth inhibition was 8.95%.
As for `COC(=O)C(C(=O)C(=O)Nc1ccccc1C(C)=O)c1nc2ccc(Cl)cc2[nH]c1=O` (stereo not given), the growth inhibition is -31.9%.
For `CCCCCCCCCCCCCCCCCC1(c2ccccc2)NC(=O)NC1=O` (stereo not given), the growth inhibition was 9.5%.
With `CCCCCCCCCC(=O)N/N=C/c1cccnc1`, the growth inhibition is 88.2% (active).
The same measure, in the same setting: in the case of `N#C/C(=C(/Cc1ccc(F)cc1)NP(=O)(c1ccccc1)c1ccccc1)c1ccc(F)cc1` it was 10.9%.
On to `CCCCCCCCCCCCCCCCC1=C(C(=O)OC)NC(N)=NC1O` (stereo not given), for which the growth inhibition is 29%.
As for `C=CC1CNCCC1CC(=O)OCC` (stereo not given), the growth inhibition is -16.6%.
On the same count and under the same terms, the value for `C#Cc1cccc(N=Cc2cc(Cl)cc(C)c2O)c1` was 16.1%; that for `O=C(c1ccccc1)C1Nc2ccccc2CO1` (stereo not given) was -5%; that for `ClC(Cl)C1OCCOCCO1` was -16.1%.
As for `CCC(CC)C(=O)NCC(=O)NO`, the growth inhibition was 2.25%.
Regarding `OC(CNc1ccc(Cl)cc1)CN1CCOCC1` (stereo not given), the growth inhibition was 77.7% (active).
For `[N-]=[N+]=NC[C@H]1OCO[C@H](CN=[N+]=[N-])[C@H]2OCCOCCOc3ccccc3OCCOCCO[C@@H]21`, the growth inhibition was -13.2%.
As for `CCOC(=O)C(=CNc1ccc(NC2=NCC(C)S2)cc1)C(=O)OCC` (stereo not given), the growth inhibition is -0.05%.
On the same count and under the same terms, the value for `CC(=O)Nc1ccc(C)cc1[N+](=O)[O-]` was -29.6%.
As for `Cc1cnc2c(C)ccc([N+](=O)[O-])c2c1NCCCN(C)C`, the growth inhibition was 34.2%.
For the compound `CCOc1ccc2nc(C)ccc2c1`, the growth inhibition is 3.25%.
As for `O=C(Cc1nc2sc3c(c2c(=O)[nH]1)CCCC3)Nc1ccccc1`, the growth inhibition is -3.1%.
Regarding `CC(OC(C)C(N)=O)C(N)=O` (stereo not given), the growth inhibition was -0.05%.
As to `O=[N+]([O-])c1ccccc1-c1ccccc1[N+](=O)[O-]`, the growth inhibition is 24.7%.
Same read-out and setting: in the case of `C/C=C\C=N\NC(=O)C(=O)N/N=C/C=C\C` it was 0.9%.
Same read-out and setting: the value for `CNn1c(C)n[nH]c1=O` was 4.95%.
Still for that read-out and setting: the value for `Cc1ccccc1NC(=O)Cc1csc2[n+]1C(=O)/C(=C\c1ccc3c(c1)OCO3)S2` was 22.9%.
With `CC(=O)CC(C)(C)S(=O)(=O)Cc1ccccc1`, the growth inhibition was -3.4%.
On the same count and under the same terms, the value for `CCCCOP(=O)(Cc1ccc(Cl)cc1Cl)OCCCC` was 99.5% (active); that for `CCCCc1cccc2c1OCO2` was -18.6%; that for `CCOc1ccc(/C=N/O)cc1OCC` was -0.3%.
As to `CCOC(=O)/C(C#N)=N\Nc1ccccc1`, the growth inhibition was -15.5%.
`CC(=O)NCCCCN(CCCNC(C)=O)C(=O)CNS(=O)(=O)c1cccc2c(N(C)C)cccc12`: the growth inhibition is -11.2%.
With `O=C1/C(=C/c2ccc3c(c2)OCO3)CCC1CN1CCOCC1` (stereo not given), the growth inhibition was 91.2% (active).
As for `O=C(CCCC(=O)NNC(=O)Nc1cccc(Cl)c1)NNC(=O)Nc1cccc(Cl)c1`, the growth inhibition is -13.2%.
With `CC(=O)OCC1COC(C2CC=CCC2C)O1` (stereo not given), the growth inhibition was -1.9%.
Same read-out and setting: the value for `O=c1c2ccccc2oc2nc3ccc(Cl)cc3n12` was -6.3%; that for `CCOC(=O)/C(Cl)=C1\SN(C(=O)OCC)N=C1C` was -7.65%; that for `C=C(C)CNCCN` was 36.1%.
Still for that read-out and setting: in the case of `COc1c2ccoc2c(S(=O)(=O)Nc2ccc(Cl)cc2)c2oc(C)cc(=O)c12` it was 4.7%.
For the compound `COc1ccc2c(c1)C13CCCC(C)(C(=O)NC1)C3CC2` (stereo not given), the growth inhibition was -0.15%.
For `CNc1ccccc1C`, the growth inhibition was 37.6%.
In the case of `NC(=O)C1CC2CC(Cl)C1C2` (stereo not given), the growth inhibition was -0.5%.
Take `CC(C)[N+](=C1O[B-](c2ccccc2)(c2ccccc2)O[B-]1(c1ccccc1)[C+]1CCCCC1)C(C)C` (stereo not given): the growth inhibition was -51.1%.

A short description of the next experiment: NCI Yeast Anticancer Drug Screen. Data for the mec2-1 strain (AID 157). As to conditions: S. cerevisiae mec2-1 strain, at 50.0 µM, active compounds read high. The procedure, abridged: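 Mutant yeast (mec2-1) grown with compound; growth inhibition relative to vehicle control reported.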
As to `COc1ccc([N+](=O)[O-])c2c1CONC2(C)C(=O)O` (stereo not given), the growth inhibition is 16.2%.
For `COC(=O)C(C(=O)C(=O)Nc1ccccc1C(C)=O)c1nc2ccc(Cl)cc2[nH]c1=O` (stereo not given), the growth inhibition was -16.2%.
Consider `CCCCCCCCCCCCCCCCCC1(c2ccccc2)NC(=O)NC1=O` (stereo not given), for which the growth inhibition is 10.3%.
Regarding `CCCCCCCCCC(=O)N/N=C/c1cccnc1`, the growth inhibition is 87% (active).
For the compound `N#C/C(=C(/Cc1ccc(F)cc1)NP(=O)(c1ccccc1)c1ccccc1)c1ccc(F)cc1`, the growth inhibition was -3.7%.
`CCCCCCCCCCCCCCCCC1=C(C(=O)OC)NC(N)=NC1O` (stereo not given): the growth inhibition was 0.25%.
As to `C=CC1CNCCC1CC(=O)OCC` (stereo not given), the growth inhibition is -5.55%.
Turning to `C#Cc1cccc(N=Cc2cc(Cl)cc(C)c2O)c1`, the growth inhibition was 10.8%.
Same read-out and setting: in the case of `O=C(c1ccccc1)C1Nc2ccccc2CO1` (stereo not given) it was -13.3%.
In the case of `ClC(Cl)C1OCCOCCO1`, the growth inhibition was -9.65%.
Take `CCC(CC)C(=O)NCC(=O)NO`: the growth inhibition is 2.85%.
`OC(CNc1ccc(Cl)cc1)CN1CCOCC1` (stereo not given): the growth inhibition was 15.2%.
As to `[N-]=[N+]=NC[C@H]1OCO[C@H](CN=[N+]=[N-])[C@H]2OCCOCCOc3ccccc3OCCOCCO[C@@H]21`, the growth inhibition was -9.65%.
As to `CCOC(=O)C(=CNc1ccc(NC2=NCC(C)S2)cc1)C(=O)OCC` (stereo not given), the growth inhibition is 0.35%.
Consider `CC(=O)Nc1ccc(C)cc1[N+](=O)[O-]`, for which the growth inhibition is 1.15%.
Turning to `Cc1cnc2c(C)ccc([N+](=O)[O-])c2c1NCCCN(C)C`, the growth inhibition is 13.8%.
On to `CCOc1ccc2nc(C)ccc2c1`, for which the growth inhibition was -14.7%.
On to `O=C(Cc1nc2sc3c(c2c(=O)[nH]1)CCCC3)Nc1ccccc1`, for which the growth inhibition is -12.3%.
As for `CC(OC(C)C(N)=O)C(N)=O` (stereo not given), the growth inhibition was 0.55%.
Regarding `O=[N+]([O-])c1ccccc1-c1ccccc1[N+](=O)[O-]`, the growth inhibition is 16.3%.
Same read-out and setting: the value for `C/C=C\C=N\NC(=O)C(=O)N/N=C/C=C\C` was -17.1%.
Consider `CNn1c(C)n[nH]c1=O`, for which the growth inhibition is -15.8%.
On the same count and under the same terms, in the case of `Cc1ccccc1NC(=O)Cc1csc2[n+]1C(=O)/C(=C\c1ccc3c(c1)OCO3)S2` it was 7.6%.
Take `CC(=O)CC(C)(C)S(=O)(=O)Cc1ccccc1`: the growth inhibition is 11.2%.
On to `CCCCOP(=O)(Cc1ccc(Cl)cc1Cl)OCCCC`, for which the growth inhibition was 99.7% (active).
Consider `CCCCc1cccc2c1OCO2`, for which the growth inhibition is -0.6%.
Turning to `CCOc1ccc(/C=N/O)cc1OCC`, the growth inhibition is -10.1%.
Take `CCOC(=O)/C(C#N)=N\Nc1ccccc1`: the growth inhibition is 14.6%.
In the case of `CC(=O)NCCCCN(CCCNC(C)=O)C(=O)CNS(=O)(=O)c1cccc2c(N(C)C)cccc12`, the growth inhibition is -17.1%.
As to `O=C1/C(=C/c2ccc3c(c2)OCO3)CCC1CN1CCOCC1` (stereo not given), the growth inhibition is 94.1% (active).
Still for that read-out and setting: the value for `O=C(CCCC(=O)NNC(=O)Nc1cccc(Cl)c1)NNC(=O)Nc1cccc(Cl)c1` was -2.2%; that for `CC(=O)OCC1COC(C2CC=CCC2C)O1` (stereo not given) was -8.9%.
Still for that read-out and setting: in the case of `O=c1c2ccccc2oc2nc3ccc(Cl)cc3n12` it was -7.5%.
The same measure, in the same setting: the value for `CCOC(=O)/C(Cl)=C1\SN(C(=O)OCC)N=C1C` was -3.7%; that for `C=C(C)CNCCN` was 22.1%; that for `COc1c2ccoc2c(S(=O)(=O)Nc2ccc(Cl)cc2)c2oc(C)cc(=O)c12` was -29.9%.
As for `COc1ccc2c(c1)C13CCCC(C)(C(=O)NC1)C3CC2` (stereo not given), the growth inhibition is -17.6%.
Consider `CNc1ccccc1C`, for which the growth inhibition is -15.4%.
Same read-out and setting: in the case of `NC(=O)C1CC2CC(Cl)C1C2` (stereo not given) it was -0.1%; in that of `CC(C)[N+](=C1O[B-](c2ccccc2)(c2ccccc2)O[B-]1(c1ccccc1)[C+]1CCCCC1)C(C)C` (stereo not given), -4.45%.
